Results: PubChem BioAssay
Activity calls are given as the source filed them.

Assays:
Albumin (Bos taurus) = Albumin (Bos taurus) (UniProt P02769); experiment: compounds binding labelled BSA control protein – biochemical, small-molecule microarray, Alexa647 label, 635/667 nm fluorescence, artefact control for SMM control protein annotation, profiling panel (AID 1118); settings: BSA-A647 binding, fluorescence 635 nm, higher = more signal;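 note: score merges 667 nm emission intensity and signal-to-noise per printed compound spot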
Sequence of Albumin (Bos taurus) (P02769 whole entry, looked up): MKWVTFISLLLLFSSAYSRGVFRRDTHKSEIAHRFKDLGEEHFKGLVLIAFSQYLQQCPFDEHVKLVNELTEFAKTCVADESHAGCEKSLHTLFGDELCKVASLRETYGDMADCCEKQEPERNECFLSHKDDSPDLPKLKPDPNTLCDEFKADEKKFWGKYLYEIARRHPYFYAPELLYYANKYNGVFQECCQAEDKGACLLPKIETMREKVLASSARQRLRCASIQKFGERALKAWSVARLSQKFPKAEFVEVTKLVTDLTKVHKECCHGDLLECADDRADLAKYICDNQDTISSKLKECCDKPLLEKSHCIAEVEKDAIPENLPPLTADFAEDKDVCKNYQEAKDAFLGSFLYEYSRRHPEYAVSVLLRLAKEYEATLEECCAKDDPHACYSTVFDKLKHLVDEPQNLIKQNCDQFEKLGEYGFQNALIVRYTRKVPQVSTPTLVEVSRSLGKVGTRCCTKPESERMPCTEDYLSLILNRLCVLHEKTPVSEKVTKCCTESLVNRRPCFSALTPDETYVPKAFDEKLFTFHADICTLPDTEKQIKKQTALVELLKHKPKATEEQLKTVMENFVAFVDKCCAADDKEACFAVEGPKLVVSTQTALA

[1] = probe aXIP binding to arrayed compounds – biochemical, NeuroSMM set, 635/667 nm fluorescence, primary screen (AID 1119); settings: small-molecule microarray, higher = more signal, called active from +8 up or from −8 down;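 note: probe is the protein aXip251-270 applied at 1 µg/mL to compound-printed slides; binding of probe to printed compounds measured as 667 nm fluorescence plus signal to noise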
[2] = probe aNOTCH3 binding on compound microarray – biochemical, small-molecule microarray, 635/667 nm fluorescence, primary screen (AID 1120); settings: higher = more signal;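 note: probe is a biotin-tagged antibody raised against NOTCH3 rather than NOTCH3 protein; score merges spot fluorescence near 667 nm with spot signal to noise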
[3] = probe aNOTCH2 binding on compound microarray – biochemical, small-molecule microarray, 635/667 nm fluorescence, primary screen (AID 1121); settings: higher = more signal;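 note: score merges feature fluorescence read at 667 nm with its signal to noise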
[4] = biological target: Carbonic anhydrase 2 (Homo sapiens) (UniProt P00918); experiment: compounds binding carbonic anhydrase 2 – biochemical, small-molecule microarray, Alexa647-labelled CAII, profiling panel (AID 1122); settings: CAII-A647 binding fluorescence, higher = more signal
[5] = COS7 lysate on small-molecule microarray, probe aHis, 635 nm (AID 1123); settings: COS7 cell lysate, fluorescence, higher = more signal;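 note: z-score combines 667nm fluorescence intensity with signal-to-noise per printed compound spot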
[6] = probe aLAP1 signal on lysate-treated microarray – cell lysate, small-molecule microarray, COS7 lysate, primary screen (AID 1124); settings: probe aLAP1, fluorescence, higher = more signal;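 note: lysate comes from COS7 cells expressing LAP1 and is applied at 0.3 µg/mL; score merges spot fluorescence near 667 nm with signal-to-noise over triplicate slides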
Sam68 (KHDRBS1) = experiment: compounds binding KHDRBS1 protein – biochemical, small-molecule microarray, 635 nm fluorescence, primary screen (AID 1125); settings: higher = more signal;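 note: score merges 667 nm channel intensity with signal to noise over triplicate slides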
[7] = test system: Chordin-like protein 2 (CHRDL2); experiment: compounds binding chordin-like 2 – biochemical, small-molecule microarray, 635 nm fluorescence, primary screen (AID 1126); settings: fluorescence 635 nm, higher = more signal;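 note: printed compound slides probed with Chrdl2 protein at 4 µg/mL for 1 h at 4 C; score merges 667 nm emission intensity with signal to noise over three replicate slides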
[8] = biological target: Concanavalin-A (Canavalia ensiformis) (UniProt P02866); experiment: compounds binding concanavalin A lectin – biochemical, small-molecule microarray, Alexa647 label, 635 nm, artefact control for SMM control protein annotation, primary screen (AID 1127); settings: ConA-A647 binding fluorescence, higher = more signal;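 note: z combines 667 nm emission intensity with signal-to-noise across three replicate slides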
Sequence of Concanavalin-A (Canavalia ensiformis) (P02866 whole entry, looked up): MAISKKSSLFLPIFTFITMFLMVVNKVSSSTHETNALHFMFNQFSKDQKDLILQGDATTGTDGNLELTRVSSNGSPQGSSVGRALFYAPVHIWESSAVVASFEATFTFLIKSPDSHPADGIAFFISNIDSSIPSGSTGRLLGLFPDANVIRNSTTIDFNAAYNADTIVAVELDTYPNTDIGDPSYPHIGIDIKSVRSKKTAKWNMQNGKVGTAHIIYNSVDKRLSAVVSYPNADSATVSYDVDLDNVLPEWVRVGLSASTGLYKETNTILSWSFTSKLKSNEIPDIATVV

[9] = compounds binding Alexa647 anti-His antibody – biochemical, small-molecule microarray, 635 nm fluorescence, artefact control for SMM control protein annotation, primary screen (AID 1128); settings: higher = more signal;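 note: score merges feature fluorescence with signal-to-noise for each printed compound spot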
[10] = test system: Human papillomavirus type 1a E7 protein (residues 1-88); experiment: HPV1a E7 small-molecule binders, primary screen, biochemical, small-molecule microarray, residues 1-88, 635 nm (AID 1129); settings: small-molecule microarray binding, fluorescence 635 nm; higher = more signal
[11] = biological target: Focal adhesion kinase 1 (Homo sapiens) (UniProt Q05397); experiment: PTK2 protein binding on printed compound slides – biochemical, small-molecule microarray, 635/667 nm fluorescence, BSA, DTT, primary screen (AID 1130); settings: 635 nm fluorescence, higher = more signal;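 note: composite of spot emission at 667 nm and signal to noise over triplicate slides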
Sequence of Focal adhesion kinase 1 (Homo sapiens) (Q05397 whole entry, looked up): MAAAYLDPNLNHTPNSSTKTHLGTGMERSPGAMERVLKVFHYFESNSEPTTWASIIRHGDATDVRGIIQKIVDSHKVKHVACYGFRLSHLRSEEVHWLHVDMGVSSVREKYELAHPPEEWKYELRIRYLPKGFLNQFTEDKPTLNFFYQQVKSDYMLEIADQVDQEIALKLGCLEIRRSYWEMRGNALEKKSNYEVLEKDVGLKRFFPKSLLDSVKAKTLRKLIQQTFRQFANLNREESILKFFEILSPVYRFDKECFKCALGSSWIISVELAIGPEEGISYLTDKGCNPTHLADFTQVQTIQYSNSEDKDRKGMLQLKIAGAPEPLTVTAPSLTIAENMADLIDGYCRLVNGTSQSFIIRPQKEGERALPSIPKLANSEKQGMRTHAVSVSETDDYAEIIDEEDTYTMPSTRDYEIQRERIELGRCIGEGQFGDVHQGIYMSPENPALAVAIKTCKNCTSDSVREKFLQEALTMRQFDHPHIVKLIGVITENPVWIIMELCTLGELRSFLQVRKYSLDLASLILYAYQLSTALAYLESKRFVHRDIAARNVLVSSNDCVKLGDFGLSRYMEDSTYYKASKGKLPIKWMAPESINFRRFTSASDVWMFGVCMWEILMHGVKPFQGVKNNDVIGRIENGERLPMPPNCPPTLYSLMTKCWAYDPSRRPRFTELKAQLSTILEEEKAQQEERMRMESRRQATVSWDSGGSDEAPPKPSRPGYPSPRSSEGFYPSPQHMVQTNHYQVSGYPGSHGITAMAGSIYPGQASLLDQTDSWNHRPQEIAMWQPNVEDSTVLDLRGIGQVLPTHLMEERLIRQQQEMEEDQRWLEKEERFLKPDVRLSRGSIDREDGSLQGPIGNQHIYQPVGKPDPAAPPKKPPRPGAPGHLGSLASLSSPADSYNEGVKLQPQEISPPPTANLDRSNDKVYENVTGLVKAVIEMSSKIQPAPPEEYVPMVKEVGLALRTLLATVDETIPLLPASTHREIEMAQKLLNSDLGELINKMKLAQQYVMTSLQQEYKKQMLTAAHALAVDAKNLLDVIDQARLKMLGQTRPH

[12] = test system: Fibrinogen (Alexa647-labelled); experiment: Alexa647-fibrinogen binding to printed small molecules – biochemical, small-molecule microarray, 635/667 nm fluorescence, artefact control for SMM control-protein annotation, profiling panel (AID 1131); settings: fibrinogen-A647 binding fluorescence, higher = more signal;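 note: z-score merges 667 nm fluorescence with per-spot signal-to-noise over triplicate slides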
[13] = biological target: Follistatin (Homo sapiens) (UniProt P19883); experiment: FST protein binding to printed compounds – biochemical, small-molecule microarray, 635/667 nm fluorescence, primary screen (AID 1132); settings: 635 nm fluorescence, higher = more signal
Sequence of Follistatin (Homo sapiens) (P19883 whole entry, looked up): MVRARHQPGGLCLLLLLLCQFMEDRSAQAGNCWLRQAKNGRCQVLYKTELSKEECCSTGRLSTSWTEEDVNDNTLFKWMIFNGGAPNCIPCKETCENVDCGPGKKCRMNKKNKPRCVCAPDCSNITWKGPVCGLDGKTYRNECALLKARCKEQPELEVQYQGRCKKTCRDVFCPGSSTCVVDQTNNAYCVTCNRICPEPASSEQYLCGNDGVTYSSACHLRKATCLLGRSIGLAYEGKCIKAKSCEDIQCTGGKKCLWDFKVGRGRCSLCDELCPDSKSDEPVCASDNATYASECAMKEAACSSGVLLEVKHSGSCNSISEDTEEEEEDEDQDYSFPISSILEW

[14] = biological target: Fibroblast growth factor 2 (Homo sapiens) (UniProt P09038); experiment: basic fibroblast growth factor binding to printed compounds – biochemical, small-molecule microarray, 635/667 nm fluorescence, primary screen (AID 1133); settings: FGF2, fluorescence 635/667, higher = more signal
Sequence of Fibroblast growth factor 2 (Homo sapiens) (P09038 whole entry, looked up): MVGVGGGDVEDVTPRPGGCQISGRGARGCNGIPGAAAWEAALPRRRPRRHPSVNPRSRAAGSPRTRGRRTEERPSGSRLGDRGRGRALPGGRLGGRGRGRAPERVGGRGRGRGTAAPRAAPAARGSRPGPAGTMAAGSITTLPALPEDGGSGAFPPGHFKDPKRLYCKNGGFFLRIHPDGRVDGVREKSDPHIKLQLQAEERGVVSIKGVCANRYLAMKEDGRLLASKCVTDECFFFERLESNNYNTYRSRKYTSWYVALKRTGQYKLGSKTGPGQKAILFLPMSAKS

[15] = JC-1 mitochondrial potential readout, lung cancer cells – cell-based, A549, JC-1 fluorescence, basal, 24 h, 100 nL, profiling panel (AID 1138); settings: higher = more signal;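 note: A549 lung adenocarcinoma cells under basal conditions with no added stimulus; test concentration not given here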
Lefty1 = Lefty1 protein binding to printed compounds – biochemical, small-molecule microarray, 635/667 nm fluorescence, primary screen (AID 1139); settings: fluorescence 635/667, higher = more signal
[16] = test system: wheat germ agglutinin (Triticum aestivum), Alexa647-labelled; experiment: Alexa647-WGA lectin binding to printed small molecules – biochemical, small-molecule microarray, 635/667 nm fluorescence, artefact control for SMM control-protein annotation, profiling panel (AID 1140); settings: WGA-A647 binding, 635 nm fluorescence, higher = more signal;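 note: score merges 667 nm feature emission with signal to noise over triplicate slides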
[17] = biological target: Luciferin 4-monooxygenase (Photinus pyralis) (UniProt P08659); experiment: inhibition of purified Photinus pyralis luciferase – biochemical, luminescence, purified enzyme, 2006 set, primary screen (AID 1141); settings: purified firefly luciferase, SteadyGlo luminescence, 30 min; higher = more signal, called active from +8 up or from −8 down;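 note: cell-free assay with purified firefly luciferase at 100 ng per well in PBS; test concentration not given here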
Sequence of Luciferin 4-monooxygenase (Photinus pyralis) (P08659 whole entry, looked up): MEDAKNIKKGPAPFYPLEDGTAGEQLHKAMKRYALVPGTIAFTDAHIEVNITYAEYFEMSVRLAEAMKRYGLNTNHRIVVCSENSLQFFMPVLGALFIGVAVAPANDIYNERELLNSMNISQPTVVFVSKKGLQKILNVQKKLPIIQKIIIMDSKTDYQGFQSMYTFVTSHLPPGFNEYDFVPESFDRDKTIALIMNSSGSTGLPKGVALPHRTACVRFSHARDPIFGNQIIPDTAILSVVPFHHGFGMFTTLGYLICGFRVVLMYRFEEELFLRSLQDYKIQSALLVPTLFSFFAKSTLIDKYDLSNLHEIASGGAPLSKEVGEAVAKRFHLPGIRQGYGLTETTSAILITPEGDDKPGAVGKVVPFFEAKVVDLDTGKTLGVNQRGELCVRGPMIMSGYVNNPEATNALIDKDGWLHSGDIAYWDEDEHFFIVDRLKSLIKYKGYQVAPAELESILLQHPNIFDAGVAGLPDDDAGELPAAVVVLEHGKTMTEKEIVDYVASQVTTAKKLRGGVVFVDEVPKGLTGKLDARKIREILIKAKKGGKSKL

| SMILES | composite z-score (Albumin (Bos taurus)) | composite Z-score [1] | composite z-score [2] | composite z-score [3] | composite z-score [4] | composite z-score [5] | composite z-score [6] | composite z-score (Sam68 (KHDRBS1)) | composite z-score [7] | composite z-score [8] | composite z-score [9] | composite z-score [10] | composite z-score [11] | composite z-score [12] | composite z-score [13] | composite z-score [14] | z-score [15] | composite z-score (Lefty1) | composite z-score [16] | z-score [17] |
| --- | --- | --- | --- | --- | --- | --- | --- | --- | --- | --- | --- | --- | --- | --- | --- | --- | --- | --- | --- | --- |
| O[C@@H](Cc1ccccc1)[C@@H](/C=C/C1CC1)N(CC#Cc1ccccc1)Cc1cccc(Cl)c1 | -0.22 | 0.889 (inactive) | -0.376 | -0.117 | -0.245 | -0.359 | 0.0449 | -0.117 | -1.21 | -0.403 | -0.156 | -0.429 | -0.0816 | -0.6 | -1.19 | -1.43 | 0.513 | -0.954 | 0.197 | 0.466 (inactive) |
| COc1ccc([Si](C)(C)[C@@H]2[C@@H](CC(=O)N(CCO)Cc3ccccc3)O[C@]3(C(=O)N(c4ccccc4)c4ccccc43)[C@H]2C)cc1 | 0.593 | 0.657 (inactive) | 0.105 | -0.162 | 0.357 | 1.07 | 0.0513 | 0.981 | 1.4 | 1.1 | 1.13 | 1.14 | 0.437 | 0.874 | 1.07 | 0.716 | 0.0115 | 1.29 | 0.291 | 0.293 (inactive) |
| C=CCC(OC(C)=O)[C@@H]1[C@@H](N(Cc2cccc3ccccc23)C(=O)Cc2ccc(F)cc2)c2cc(OCCCO)ccc2N1C(=O)c1ccc2ccccc2n1 (stereo not given in full) | -0.0728 | -0.486 (inactive) | -0.0125 | 0.0156 | 0.409 | 0.0549 | 0.398 | -0.301 | 0.192 | 0.483 | -0.478 | -0.0554 | -0.122 | 0.0688 | 0.187 | 0.386 | -0.0984 | -0.553 | 0.748 | 0.0778 (inactive) |
| CCCCC=C[C@@H](NC(=O)c1ccc(-c2ccccc2)cc1)c1ccccc1 | 0.43 | 0.516 (inactive) | 0.112 | 0.0065 | 0.641 | 1.08 | 1.01 | 1.07 | -0.309 | 0.933 | 0.512 | 1.19 | 0.416 | 0.413 | -0.107 | -0.0601 | -0.428 | -0.217 | 0.535 | 2.01 (inactive) |
| [N-]=[N+]=NCc1ccccc1C[C@@]1(C(=O)NCc2ccccc2)N=C(c2ccc(OCCCO)cc2)O[C@@H]1c1ccccc1N=[N+]=[N-] | 0.428 | -0.126 (inactive) | -0.102 | -0.0527 | 0.301 | -0.0255 | 0.472 | 1.06 | -1.06 | 0.725 | 1.64 | 1.18 | 0.0861 | 0.948 | 0.557 | -0.58 | 1.12 | -0.324 | 1.15 | -6.99 (inactive) |
| COC(=O)c1cn(C[C@@H](Cc2ccccc2)NC(=O)N[C@H](CO)CCc2oc(C(C)=O)c(C(=O)OC)c2C(=O)OC)nn1 | -0.0181 | 0.055 (inactive) | 0.134 | -0.128 | 0.182 | 0.5 | 0.421 | 1.01 | 1.15 | 0.299 | 1.42 | 0.533 | 0.192 | 0.729 | 1.02 | 0.86 | 0.642 | 1.17 | 0.235 | -0.373 (inactive) |
| CC(C)(C)OC(=O)CC[C@@]1(C(=O)NCc2ccccc2)N=C(c2ccc(OCCCO)cc2)O[C@@H]1c1ccccc1N=[N+]=[N-] | 0.952 | 0.399 (inactive) | 0.66 | 0.115 | 0.73 | 2.97 | 0.935 | 1.29 | 0.134 | 1.04 | 1.63 | 1.25 | 1.22 | 0.951 | 1.39 | 1.58 | -1.16 | 0.432 | 1.07 | -11 (active) |
| COC(=O)[C@@]1(Cc2ccccc2)[C@@H]2C(=CC(=O)[C@H]2CC(=O)C(=O)N(C)C)CN1C(=O)c1ccccc1 | 0.93 | -0.0478 (inactive) | 0.462 | 0.23 | 0.808 | 2.61 | 0.931 | 1.2 | -0.202 | 1.08 | 2.15 | 1.25 | 0.745 | 0.0523 | 0.324 | -0.147 | -0.312 | -0.271 | 0.407 | -21 (active) |
| COc1ccc(CCN2C(=O)[C@@]3(Cc4ccccc42)c2ccccc2C(=O)N(Cc2ccccc2OC)[C@H]3c2ccc(CO)cc2)cc1 | 0.282 | -0.0127 (inactive) | -0.177 | -0.0785 | 0.162 | 0.215 | -0.778 | -0.232 | -0.761 | -0.516 | -0.983 | -1.04 | -0.149 | -1.45 | -1.19 | -0.832 | 0.132 | -1.55 | -0.176 | -0.377 (inactive) |
